Screening data (PubChem BioAssay)
Sampled rows, rich in hits. Any-hit rate of the full collection: about 6.7%.
C diff HTS – blocks growth of Clostridium difficile | 0.25% of 86,000 active | Clostridium difficile clinical isolate growth, OD600, 24 h; stronger effect = lower value | growth activity, negative = inhibition, % at 16 µg/mL (by protocol) | AID 1259249;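 active = mean growth activity at or below -80% and every replicate also at or below -80%; inconclusive = mean at or below -80% but some replicate above -80%; inactive = mean growth activity above -80%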;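 note: 0% = DMSO wells and -100% = levofloxacin 16 µg/mL wells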
T cruzi growth-1 – blocks T. cruzi growth in NIH3T3 culture | T. cruzi beta-gal in NIH3T3, GalScreen luminescence, 90 h | inhibition, % at 8.34 µM | 5.9% of 77,000 active;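 active = mean inhibition above about 93%, with at least 55% of replicates each passing it, limit read from the data, passing the limit was not always enough; inconclusive = only one of those two conditions holds; inactive = neither condition holds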
Pf Dd2 inh – inhibitors of Plasmodium falciparum Dd2 growth. 2.3% of 94,000 active. activity change, % at 10 µM. AID 1159554. P. falciparum Dd2 growth, SYBR Green, 72 h; stronger effect = lower value; in the data active = activity change below about -80%; inconclusive = no clear call, values can overlap the other calls
T cruzi growth-2 – Trypanosoma cruzi proliferation inhibition; shares compounds with T cruzi growth-1; T. cruzi beta-gal in NIH3T3, GalScreen luminescence, 90 h; inhibition, % at 8.35 µM; 72% of 5,600 active;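 active = mean replicate inhibition above about 95% and at least 55% of replicates individually reaching it, limit read from the data; inconclusive = only one of the two criteria is met; inactive = neither criterion is met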
T cruzi growth-3 – inhibitors of T. cruzi proliferation; shares compounds with T cruzi growth-1; T. cruzi beta-gal in NIH3T3, GalScreen luminescence, 90 h; inhibition, % at 2.09 µM; 21% of 5,600 active; AID 651740;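 active = mean inhibition above about 95%, with at least 55% of replicates also reaching it, limit read from the data; inconclusive = meets just one of the two conditions; inactive = meets neither condition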;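 note: plate controls were neutral control median for no effect and positive control median for full effect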
3T3 cytotox – cytotoxicity in mouse NIH/3T3 fibroblasts; shares compounds with T cruzi growth-1; NIH/3T3 viability, CellTiter-Glo ATP luminescence, 90 h; cytotoxicity (signal decrease), % at 8.35 µM; 14% of 5,600 active; AID 651742;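 active = mean signal decrease across replicates above about 35% based on untreated-well scatter, with enough replicates individually passing, limit read from the data; inconclusive = no rule stated though some were filed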;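 note: 0% = median of neutral control wells and 100% = median of positive control wells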
3T3 cytotox 2 – cytotoxicity in mouse NIH/3T3 fibroblasts; AID 651744; NIH/3T3 viability, CellTiter-Glo ATP luminescence, 90 h; inhibition, % at 24.9 µM; shares compounds with T cruzi growth-1; 56% of 5,600 active;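 active = mean loss of cell viability signal at or above a set limit, and enough replicates individually reaching it; inconclusive = meets only the mean limit or only the replicate share; inactive = meets neither condition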;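 note: 0% = median of neutral control wells and 100% = median of positive control wells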
Active calls of the source: *; ? = inconclusive; . = not tested or not shown.

SMILES | C diff HTS | T cruzi growth-1 | Pf Dd2 inh | T cruzi growth-2 | T cruzi growth-3 | 3T3 cytotox | 3T3 cytotox 2
COc1ccc(S(=O)(=O)N(C)C[C@@H]2Oc3ccc(NC(=O)Cc4cn(C)c5ccccc45)cc3CC(=O)N([C@H](C)CO)C[C@@H]2C)cc1 | -5 | 74 | -38 | . | . | . | .
CNC[C@H]1OCCCC[C@H](C)Oc2ccc(NS(C)(=O)=O)cc2C(=O)N([C@H](C)CO)C[C@@H]1C | 2 | 4 | -9 | . | . | . | .
Cc1noc(C)c1S(=O)(=O)Nc1ccc2c(c1)C(=O)N([C@H](C)CO)C[C@@H](C)[C@H](CN(C)Cc1ccc(C(F)(F)F)cc1)OCCCC[C@@H](C)O2 | 8 | 106* | -67 | 88 | 112* | 25 | 105*
COc1ccc(NC(=O)N(C)C[C@@H]2OCCCC[C@H](C)Oc3ccc(NC(=O)Nc4c(C)noc4C)cc3C(=O)N([C@H](C)CO)C[C@@H]2C)cc1 | 4 | 13 | 7 | . | . | . | .
CN(C)C(=O)C[C@H]1C=C[C@H](NS(=O)(=O)c2ccccc2)[C@H](CO)O1 | . | -41 | 29 | . | . | . | .
CCC(=O)N1CC2(CN(Cc3ccc(Cl)cc3)C2)c2c(n(C)c3cc(OC)ccc23)[C@@H]1CO | 5 | . | -65 | . | . | . | .
C[C@H]1CN([C@@H](C)CO)S(=O)(=O)c2ccc(-c3ccccc3F)cc2O[C@@H]1CN(C)Cc1ccncc1 | -5 | 116* | -26 | 101* | 100* | 40* | 104*
C[C@@H]1CCCCO[C@@H](CN(C)Cc2ccc(C(F)(F)F)cc2)[C@@H](C)CN([C@H](C)CO)C(=O)c2cc(NC(=O)CCC(F)(F)F)ccc2O1 | 6 | 51 | -31 | . | . | . | .
Cc1noc(C)c1S(=O)(=O)N(C)C[C@H]1Oc2ccc(NS(=O)(=O)c3ccc(F)cc3)cc2CC(=O)N([C@@H](C)CO)C[C@@H]1C | -7 | 5 | -20 | . | . | . | .
C[C@@H]1CN([C@@H](C)CO)C(=O)c2cc(C#Cc3ccccc3F)cnc2O[C@H]1CN(C)S(=O)(=O)c1ccccc1 | -3 | 121* | -27 | 110* | 76 | 19 | 25*
CCCNC(=O)N[C@@H]1C=C[C@H](CC(=O)NCCc2ccccc2)O[C@@H]1CO | . | -63 | 11 | . | . | . | .
C[C@H](CO)N1C[C@H](C)[C@H](CN(C)Cc2ccccc2)Oc2ncc(C#Cc3cccnc3)cc2C1=O | . | 101* | -20 | 70 | 15 | 15 | 33
COc1ccc(-c2ccc3c(c2)O[C@H](CN(C)Cc2cccnc2)[C@H](C)CN([C@H](C)CO)S3(=O)=O)cc1 | -4 | . | -6 | . | . | . | .
CCc1csc(N2[C@H](CO)[C@@H](c3ccc(-c4ccc(F)cc4)cc3)[C@@H]2C#N)n1 | 8 | 103* | 2 | 102* | 53 | 18 | 103*
COc1ccccc1NC(=O)N(C)C[C@@H]1Oc2ncc(C#CCC(C)C)cc2C(=O)N([C@H](C)CO)C[C@@H]1C | 5 | 74 | -10 | . | . | . | .
C[C@@H]1CCCCO[C@@H](CN(C)Cc2ccc(C(F)(F)F)cc2)[C@H](C)CN([C@H](C)CO)C(=O)c2cc(NC(=O)Nc3ccc(C(F)(F)F)cc3)ccc2O1 | 3 | 82 | -74 | . | . | . | .
COc1ccc(NC(=O)N(C)C[C@H]2Oc3ccc(N(C)C)cc3CC(=O)N([C@@H](C)CO)C[C@@H]2C)cc1 | 0 | 6 | 3 | . | . | . | .
CC(C)C#Cc1ccc([C@H]2[C@H](C#N)N(C(=O)c3ccccn3)[C@H]2CO)cc1 | -5 | 81 | -3 | . | . | . | .
C[C@H](CO)N1C[C@H](C)[C@H](CN(C)S(=O)(=O)c2cccs2)OCCCC[C@H](C)Oc2ccc(NC(=O)NC3CCCCC3)cc2C1=O | -12 | 101* | -44 | 88 | 24 | 22 | -6
COCC(=O)N1CCC2(CC1)CN(Cc1ccc3c(c1)OCO3)[C@H](CO)c1c2c2ccc(OC)cc2n1C | 44 | . | -60 | . | . | . | .
CCNC(=O)C[C@H]1CC[C@@H]2[C@H](COc3ccc(NC(=O)Nc4ccccc4Cl)cc3C(=O)N2C)O1 | 1 | 0 | 1 | . | . | . | .
O=C(Cc1ccccc1)N1CC[C@@H]2[C@H]1c1cc(C#Cc3ccccc3)ccc1N[C@@H]2CO | -1 | 105* | -40 | 89 | 61 | -1 | 106*
CN(C)C(=O)c1cccc(-c2ccc([C@@H]3[C@@H](CO)N4CCCCN(S(C)(=O)=O)C[C@@H]34)cc2)c1 | -8 | 99* | 34 | ? | -24 | -7 | 14
N#C[C@H]1[C@H](c2ccc(C3=CCCCC3)cc2)[C@H](CO)N1C(=O)NC1CCCCC1 | -25 | 101* | 20 | 97* | 101* | 10 | 69*
C[C@@H]1CN([C@@H](C)CO)C(=O)c2cc(NC(=O)c3ccccc3)ccc2O[C@@H](C)CCCCO[C@@H]1CN(C)Cc1ccncc1 | -8 | 114* | -77 | 100* | 29 | -14 | 14
SMILES | C diff HTS | T cruzi growth-1 | Pf Dd2 inh | T cruzi growth-2 | T cruzi growth-3 | 3T3 cytotox | 3T3 cytotox 2
CN1c2ccc(-c3ccccc3)cc2[C@H]2[C@H](CCN2C(=O)c2ccc(F)cc2)[C@H]1CO | -7 | 89 | -7 | . | . | . | .
COc1ccc(CN(C)C[C@H]2OCCCC[C@H](C)Oc3ccc(NC(=O)Nc4cccc5ccccc45)cc3C(=O)N([C@H](C)CO)C[C@@H]2C)cc1 | -16 | 114 | -44 | . | . | . | .
C[C@@H]1CN([C@@H](C)CO)C(=O)c2cc(NS(=O)(=O)c3cccs3)ccc2O[C@@H](C)CCCCO[C@H]1CN(C)Cc1ccc(C(=O)O)cc1 | 1 | -69 | 29 | . | . | . | .
C[C@@H]1CCCCO[C@H](CN(C)Cc2ccc(C(=O)O)cc2)[C@@H](C)CN([C@@H](C)CO)C(=O)c2cc(NC(=O)NC3CCCCC3)ccc2O1 | -2 | -21 | 40 | . | . | . | .
C[C@@H]1CCCCO[C@@H](CN(C)Cc2ccc(Cl)c(Cl)c2)[C@H](C)CN([C@H](C)CO)C(=O)c2cc(NC(=O)CCC(F)(F)F)ccc2O1 | -12 | ? | -88* | 92 | 104* | -3 | 103*
C[C@H](CO)N1C[C@H](C)[C@H](CN(C)C(=O)Nc2cccc3ccccc23)OCCCC[C@H](C)Oc2ccc(NC(=O)Nc3ccc(F)cc3)cc2C1=O | -3 | ? | -48 | 101* | 71 | 0 | 0
O=C1CN(Cc2ccc(F)cc2)C[C@@H]2[C@@H](c3ccc(Br)cc3)[C@@H](CO)N12 | 6 | . | 39 | . | . | . | .
COc1ccccc1-c1cnc2c(c1)C(=O)N([C@H](C)CO)C[C@H](C)[C@H](CN(C)C(C)=O)O2 | -4 | ? | 52 | 35 | 2 | 19 | -6
C[C@@H]1CN([C@H](C)CO)C(=O)c2cc(NC(=O)Nc3ccccc3)ccc2O[C@@H]1CN(C)S(=O)(=O)c1ccccc1 | 4 | 31 | 9 | . | . | . | .
C[C@H](CO)N1C[C@H](C)[C@H](CN(C)Cc2ccc(C(=O)O)cc2)Oc2ccc(NC(=O)NC3CCCCC3)cc2CC1=O | -2 | -28 | 14 | . | . | . | .
O=C(C1CCOCC1)N1C[C@H]2[C@@H](c3ccccc31)[C@H](CO)N2C(=O)Nc1cccc(F)c1 | 4 | 9 | -10 | . | . | . | .
